According to the supplement of paper PMC13380429:

System: Vero E6 infected with SARS-CoV-2
Assay: inhibition of SARS-CoV-2 cytopathic effect; higher = more antiviral protection, active = above 15
Conditions: 48 h

Measured: inhibition of SARS-CoV-2 cytopathic effect

O=C(O)c1c(Sc2ccccc2)c2cc(Cl)ccc2n1Cc1ccc(Cl)cc1
inactive: 1 nM 1.19% | 8.33 nM -0.87% | 100 nM -0.5% | 833.33 nM 3.75% | 10000 nM 1.7%

O=C(O)c1ccc(Nc2ncc3c(n2)-c2ccc(Cl)cc2C(c2c(F)cccc2F)=NC3)cc1
inactive: 1 nM -1.58% | 8.33 nM -1.02% | 100 nM 0.11% | 833.33 nM -1.57% | 10000 nM -1.05%

COc1ccc(C2CNC(=O)NC2)cc1O[C@H]1C[C@@H]2CC[C@H]1C2 [atizoram]
inactive: 1 nM -0.64% | 8.33 nM 1.37% | 100 nM -0.71% | 833.33 nM -0.02% | 10000 nM -1.24%

O=[N+]([O-])O[C@@H]1CO[C@H]2[C@@H]1OC[C@@H]2O [isosorbide-mononitrate]
inactive: 1 nM -2.43% | 8.33 nM -1.06% | 100 nM -1.7% | 833.33 nM 2.64% | 10000 nM 1.45%

CC(C)c1ccc(NC(=O)Cn2cnc3c2c(=O)n(C)c(=O)n3C)cc1
inactive: 1 nM -0.13% | 8.33 nM 1.6% | 100 nM 1.39% | 833.33 nM 2.45% | 10000 nM 3.83%

N[C@H]1C(O)O[C@H](CO)[C@@H](O)[C@@H]1O (mixture of isomers) [glucosamine]
inactive: 1 nM 3.44% | 8.33 nM 0.07% | 100 nM 2.73% | 833.33 nM 0.81% | 10000 nM 1.42%

Cc1cc(-n2c(=O)[nH]c(=O)n(C)c2=O)ccc1Oc1ccc(SC(F)(F)F)cc1 [toltrazuril]
inactive: 1 nM 1.91% | 8.33 nM -0.85% | 100 nM 1.02% | 833.33 nM -10.3% | 10000 nM -0.06%
